Assay results published in PubChem BioAssay (EPA / NIEHS).
Values joined by “and” are separate entries in the source; they are usually repeats but may differ in a detail not shown here. Equal values may be shown once. The source holds several records for some structures; these can differ, active in one and inactive in another. Active and inactive are the calls of the source. How the source made its calls: active means hit-call score of the fitted dose curve at least 0.9, where 1 is the maximum; inactive means score below 0.9.

Assay: ATG_EGR_CIS: Attagene CIS-FACTORIAL HepG2 Assay for human Early Growth Response 1 (EGR1) (AID 2282938)
Details: HepG2 Attagene CIS-FACTORIAL EGR reporter mRNA; actives raise or lower the signal
Description: ATG_CIS is a cell-based, multiplexed-readout assay that uses HepG2, a human liver cell line, with measurements taken at 24 hours after chemical dosing in a 24-well plate.ATG_EGR_CIS is one of 52 assay component(s) measured or calculated from the ATG_CIS assay. It is designed to make measurements of mRNA induction, a form of inducible reporter, as detected with fluorescence intensity signals by Reverse transcription polymerase chain reaction (RT-PCR) and Capillary electrophoresis technology.Data from the assay component ATG_EGR_CIS was analyzed into 1 assay endpoint. This assay endpoint, ATG_EGR_CIS, was analyzed with bidirectional fitting relative to DMSO as the negative control and baseline of activity. Using a type of inducible reporter, measures of mRNA for gain or loss-of-signal activity can be used to understand the reporter gene at the transcription factor-level as they relate to the gene EGR1. Furthermore, this assay endpoint can be referred to as a primary readout, because this assay has produced multiple assay endpoints where this one serves a reporter gene function. To generalize the intended target to other relatable targets, this assay endpoint is annotated to the dna binding intended target family, where the subfamily is zinc finger.
Human liver HepG2 cells are transiently transfected with multiple reporter transcription units (MRTUs) in 6-well plates using FuGene 6 reagent (Roche; 3 ml FuGene/1 mg DNA). The MRTU constructs are regulated by a cis-regulating element (promoter). […] A major difference between the CIS and TRANS system is that in CIS activities of endogenous TFs are measured, whereas the TRANS assay evaluates changes in activities of exogenous, chimeric NR-Gal4 proteins. […] At the end of 24 hour incubation, total RNA was isolated using TriZol reagent (Invitrogen). The isolated RNA is then reverse-transcribed using oligo(dT) primer and Mo-MLV reverse transcriptase (Invitrogen) with DNAse I (Ambion) treatment for 30 min. The one-tenth of the produced cDNA was amplified by PCR using Taq DNA polymerase (Invitrogen) and two reporter sequence-specific primers. The PCR products were fluorescently labeled by primer extension with 6-arboxyfluorescein (6-FAM) 5'-labeled reporter sequence-specific primer (2 min at 95 C, 20 s at 68 C and 10 min at 72 C) and these products were digested with 5U of HpaI (New England Biolabs) for 2h at 37 C. The fragments were purified using Qiaquick PCR columns (Qiagen), analyzed on an ABI 3130xL genetic analyzer (Applied Biosystems) with peak positions identified by using a set of X-rhodamine (ROX)-labeled MapMarker1000 molecular weight standards (BioVentures). The raw capillary electrophoresis data was processed using Attagraph software (Attagene).

SMILES	outcome	AC50
COC(=O)N(OC)c1ccccc1COc1ccn(-c2ccc(Cl)cc2)n1	inactive	
CCCN(CCC)c1c([N+](=O)[O-])cc(S(N)(=O)=O)cc1[N+](=O)[O-]	inactive	
CCCC1COC(Cn2cncn2)(c2ccc(Cl)cc2Cl)O1 (stereo not given)	inactive	
CCCCNC(=O)OCC#CI	inactive	33.4 µM (active)
COc1nc(NC(C)C)nc(NC(C)C)n1	inactive	
CNC(=S)S	inactive	50 µM (active)
Cc1ccc(-c2c(Cl)nc(C#N)n2S(=O)(=O)N(C)C)cc1	inactive	
CO/C=C(/C(=O)OC)c1ccccc1Oc1cc(Oc2ccccc2C#N)ncn1	inactive	11.7 µM (active) and 13.8 µM (active)
CN(C)C(=S)SSC(=S)N(C)C	inactive	
O=C(O)c1nc(Cl)ccc1Cl	inactive	
C=CCC1=C(C)[C@@H](OC(=O)[C@@H]2[C@@H](C=C(C)C)C2(C)C)CC1=O	inactive	
CS/C(C)=N/OC(=O)N(C)SN(C)C(=O)O/N=C(\C)SC	inactive	
CC(C)C1(C)N=C(c2nc3ccccc3cc2C(=O)O)NC1=O (stereo not given)	inactive	
COC(=O)C(C)Oc1ccc(Oc2ccc(Cl)cc2Cl)cc1 (stereo not given)	inactive	
N#Cc1nn(-c2c(Cl)cc(C(F)(F)F)cc2Cl)c(N)c1S(=O)C(F)(F)F (stereo not given)	inactive	35.8 µM (active)
Fc1ccc(Oc2ccnc3cc(Cl)cc(Cl)c23)cc1	inactive	
COc1nc(C)nc(NC(=O)NS(=O)(=O)c2ccccc2Cl)n1	inactive	
COP(N)(=O)SC (stereo not given)	inactive	

SMILES	outcome	AC50
CCOP(=S)(OCC)SCn1c(=O)oc2cc(Cl)ccc21	inactive	
CCOc1cc(Oc2ccc(C(F)(F)F)cc2Cl)ccc1[N+](=O)[O-]	inactive	
C=CC1(C)OC(=O)N(c2cc(Cl)cc(Cl)c2)C1=O (stereo not given)	inactive	
CON(C)C(=O)Nc1ccc(Cl)c(Cl)c1	inactive	
COc1ccc(C(c2ccc(OC)cc2)C(Cl)(Cl)Cl)cc1	inactive	
CC1COC(Cn2cncn2)(c2ccc(Oc3ccc(Cl)cc3)cc2Cl)O1 (stereo not given)	inactive	
CC1=C(C(=O)Nc2ccccc2)SCCO1	inactive	
COc1cnc(OC)n2nc(NS(=O)(=O)c3c(OCC(F)F)cccc3C(F)(F)F)nc12	inactive	
CCON=C(CC)C1=C(O)CC(c2c(C)cc(C)cc2C)CC1=O (stereo not given)	inactive	
COc1nc(C)nc(NC(=O)NS(=O)(=O)c2ccccc2CCC(F)(F)F)n1	inactive	
CNC(=O)ON=CC(C)(C)SC	inactive	
COP(=S)(OC)Oc1nc(Cl)c(Cl)cc1Cl	inactive	
CC(C)Oc1cc(-n2nc(C(C)(C)C)oc2=O)c(Cl)cc1Cl	inactive	
O=C(Nc1ccccc1)Nc1ccnc(Cl)c1		50 µM (active)
OC(c1ccc(Cl)cc1)(c1cncnc1)c1ccccc1Cl (stereo not given)	inactive	
CCNc1nc(Cl)nc(NC(C)C)n1	inactive	
CCc1nn(C)c(C(=O)NCc2ccc(C(C)(C)C)cc2)c1Cl	inactive	
CCNc1nc(Cl)nc(NCC)n1	inactive	
